One assay has as its target MAGED2. Kind of assay: pooled miR-30 sensor sort-seq; sequence = guide strand. The note with it: shRNA.
TTTAGCTTCTGCTCCCGCCTGG: the sensor-assay potency score (higher = more potent) was -0.0182.
Still for that read-out and setting: the value for TTGATGGGAATCTTCGTCTGGT was -0.0413; that for TTGGGTGAGTCCTTAGTCGTTC was -0.156.
In the case of TTTCTTGGCTTTGACCTTGGGC, the sensor-assay potency score (higher = more potent) was found to be 0.00108.
For the sequence TTCTTTTGTACCTTGCAGGCAA, the sensor-assay potency score (higher = more potent) came to 0.18.
The same measure, in the same setting: the value for AACAGAGTCTGCATCATCGAGC was -0.281; that for TTTGATGATGTCCTTCAGCATG was -1.48.
As to TTTTGAGACCTTCACATCCTCT, the sensor-assay potency score (higher = more potent) is -1.1.
For the sequence TTCTTTGATGATGTCCTTCAGC, the sensor-assay potency score (higher = more potent) is -0.636.
Turning to TCGAGCTCTAATCTCGGCCCTA, the sensor-assay potency score (higher = more potent) is -0.609.
Same read-out and setting: the value for TTGTATTGACCTTTGTATCAGC was -0.669.

In the next assay the target is MAGOHB. Described as above. The note with it: shRNA.
Sequence TTCTTTTGTAATTTCACTGTCA had a sensor-assay potency score (higher = more potent) of 0.267.
Still for that read-out and setting: the value for AAACTAAACATTTCAAGTCTTG was -0.697; that for TTCGAACTCCAGAAACTCGTGC was 0.282; that for TTTCTGATCATCACATCATTTT was -1.65.
With TTCCATTACACTCTTGTGCACA, the sensor-assay potency score (higher = more potent) was -0.478.
Turning to AATTACAATTTCAAGCTCCTGT, the sensor-assay potency score (higher = more potent) turned out to be 0.142.
The sequence ATATCTAAGCTTTCCGTCCGGC displayed a sensor-assay potency score (higher = more potent) of -0.264.
TTACATCAATAAGAGAACCTAT displayed a sensor-assay potency score (higher = more potent) of -0.7.
TTCTTCCATTACACTCTTGTGC gave a sensor-assay potency score (higher = more potent) of -0.965.

The record behind these values is the OligoGym collection.
Note: reference of the scale not given here.
